D1 ag: human D1 receptor agonism; P21728; HEK293 T-REx D1 cells, calcium flux, agonist mode; activation, % at 2 µM; hit rate 1% among 360,000; AID 504660; further: 0% is about no effect
Target sequence (P21728 whole entry, looked up): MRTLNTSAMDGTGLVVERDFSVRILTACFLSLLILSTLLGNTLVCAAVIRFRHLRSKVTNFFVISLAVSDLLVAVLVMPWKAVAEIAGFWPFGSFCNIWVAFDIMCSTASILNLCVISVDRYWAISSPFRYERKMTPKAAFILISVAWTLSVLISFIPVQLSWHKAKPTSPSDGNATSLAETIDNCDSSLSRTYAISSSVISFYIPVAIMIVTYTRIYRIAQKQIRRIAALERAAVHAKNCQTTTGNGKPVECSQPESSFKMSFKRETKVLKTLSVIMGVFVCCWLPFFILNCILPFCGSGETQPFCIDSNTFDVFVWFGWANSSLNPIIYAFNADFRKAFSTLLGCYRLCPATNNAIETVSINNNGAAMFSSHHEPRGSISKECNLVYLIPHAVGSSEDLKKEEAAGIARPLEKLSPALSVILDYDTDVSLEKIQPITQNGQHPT
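Agonism was scored from calcium flux recorded over 180 s (1 read/s) after pintool compound addition, following a 10-cycle baseline. Cells were inducible force-coupled HEK293 TREx D1, plated overnight at 30 C and loaded with no-wash calcium dye.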
TRHR PAM: TRH receptor (human) allosteric enhancement | AID 493056 | P34981 | TRHR cells, fluo-8 calcium fluorescence, EC20 TRH enhancement | enhancement, % at 2 µM | hit rate 0.66% among 360,000; in the data active means enhancement above about 30%; further: 0% is about no effect
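TRHR-expressing cells loaded with fluo-8 calcium dye were read kinetically (ex 480/em 530) during compound addition, then stimulated with an EC20 of TRH (10 nM final). Enhancement of the Gq-mediated intracellular calcium response was scored.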
D1 antag: antagonists of human D1 dopamine receptor; P21728; HEK293 TREx D1 cells, calcium flux, dopamine EC80; active compounds read low; activity change, negative = inhibition, % at 10 µM; hit rate 3.2% among 360,000; AID 504652; in the data active means activity change below about -30%; further: on the % scale 0 is the no-effect control and ±100 the full control effect
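Cells carrying a force-coupled, tetracycline-inducible human D1 receptor report calcium flux. Each well gets a 10 s baseline, compound with 180 s monitoring, then an EC80 dopamine stimulus with a second 180 s kinetic read.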
Glioma ERSR ind: induces the endoplasmic reticulum stress response in human glioma cells | U87-MG GRP78 promoter luciferase reporter, 16 h | Potency, µM, inactives show at the highest dose activation, usual class: activators | hit rate 0.02% among 420,000 | AID 602332; active means well fitted activation curve with a large enough effect; further: potency means the concentration at half of the fitted maximal effect; series mostly up to about 76 µM; % of control where 0% means no effect; nearly all actives have a fitted effect of over 35% in size
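Stably transfected U87-MG human glioma cells carrying a GRP78-based luminescent sensor were seeded at 1000 cells/well, pin-dosed with compounds and incubated 16 h. Luciferase reagent was then added, and end-point luminescence was read after 10 min at room temperature.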
D1 PAM: potentiators of human D1 dopamine receptor; P21728; HEK293 TREx D1 cells, calcium flux, dopamine EC20 potentiation; potentiation, % at 10 µM; hit rate 0.036% among 360,000; AID 504651; in the data active means potentiation above about 30%; further: 0% is about no effect
TRHR agonist: TRH receptor (human) agonism; hit rate 0.18% among 360,000; P34981; TRHR cells, calcium flux fluo-8, FDSS agonist mode; activation, % at 2 µM; AID 493084; further: 0% is about no effect
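In this calcium-flux screen, cells bearing human TRHR are dye-loaded with fluo-8, baselined for 10 cycles, then exposed to library compounds; positive kinetic calcium responses during the agonist phase mark hits, with TRH as control.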
An asterisk follows results filed as active; / = no result shown; ! = a repeat was not active. A selection: hits, their analogues and other compounds. The true share with any hit is near 4%. Unless noted, no stated cut-off is given here; in the data, active means activation above about 30%; inactive means the rest.

SMILES	D1 ag	TRHR PAM	D1 antag	Glioma ERSR ind	D1 PAM	TRHR agonist
NC1=NC(=O)/C(=C/c2ccsc2)S1	0.8	5.3	-33.5*	2.7%	-1.1	0.3
O=C(CSc1nc(-c2ccc(F)cc2)cc(C(F)(F)F)n1)NCCc1ccccc1	44.3*	20.3	-8.0	-0.4%	-4.0	-0.2
COc1ccc(CCNC(=O)CCn2c(=O)c3ccccc3n(Cc3ccc(Cl)cc3)c2=O)cc1OC	10.4	-2.9	-3.1	-3.7%	-0.8	-0.8
Cc1cccc2c1-c1sc(C(=O)Nc3cccc([N+](=O)[O-])c3C)cc1CO2	31.2*	20.4	-6.3	-4.0%	-14.2	0.0
CC1(CCc2ccc3c(c2)OCO3)NCCc2c1[nH]c1ccccc21 (configuration not stated)	127.8*	-7.1	-37.8*	-3.4%	-4.5	2.4
COC(=O)c1ccc(CN2CCC(CO)(Cc3ccccc3Cl)CC2)cc1	3.8	3.3	-1.8	-2.6%	1.2	0.3
Cc1ccc(-c2nc(N)s[n+]2-c2ccccc2)cc1	1.2	7.5	-37.0*	1.2%	3.1	-0.4
Cc1ccccc1N1CCN(CCCCN2C(=O)C3CCCN3C2=O)CC1 (configuration not stated)	6.8	1.3	-57.3*	-0.2%	-11.2	0.7
CCCc1cc(=O)n2[nH]c(NCc3cccs3)nc2n1	6.2	-6.0	-36.6*	-2.8%	2.0	0.1
O=c1cc(-c2cccc3ccccc23)[nH][nH]1	-0.2	5.7	-15.9	-3.0%	3.1	0.1
COc1ccccc1NC(=O)/C(=C\c1cccnc1)NC(=O)c1ccccc1	-0.6	-2.2	9.2	-3.0%	-5.0	0.4
Cc1ccc(NC(=O)CCN2C(=O)NC3(CCCC3)C2=O)cc1	2.9	0.0	40.5	-1.1%	-2.9	0.0
O=C(Nc1ccc2cn[nH]c2c1)c1c(Cl)cccc1Cl	0.4	4.3	2.3	-4.8%	-0.2	-0.4
Cc1noc(C)c1S(=O)(=O)N1CCN(c2ccccc2Cl)CC1	4.4	1.0	-19.4	-4.6%	1.5	0.8
COCCCNC(=O)[C@H](CSCc1ccccc1)N1Cc2ccccc2C1=O	2.5	1.4	-14.8	3.0%	6.9	0.1
CCCCOc1ccccc1Cn1c(=O)oc2ccc(C)cc21	4.3	-3.2	4.3	-2.8%	3.8	0.4
COc1cc2c(cc1OC)CN(C(=O)c1cccc(S(=O)(=O)N(C)C)c1)CC2	1.0	-2.0	-0.8	-1.0%	-1.6	-0.2
CCOc1cccc(C2c3c(oc4ccc(F)cc4c3=O)C(=O)N2CCc2ccc(OC)cc2)c1 (configuration not stated)	-0.1	8.0	-30.3*	1.9%	-6.5	-0.8
CCOc1ccc(-n2c(Cc3ccccc3)nnc2SCc2nc(-c3ccccc3C)no2)cc1	31.6*	-14.0	-1.2	-3.1%	-1.2	5.1
COc1cc(NC(=O)CSc2nc3ccccc3nc2Cc2ccc(Cl)cc2)cc(OC)c1	1.8	3.7	-1.5	-3.3%	0.8	0.2
Cc1ccc(CCNC(=O)c2cc3c(=O)n(C)c4ccccc4c3n2C)cc1	2.3	-2.2	-1.7	-1.5%	1.2	-0.1
CC(/C=N/NC(=O)c1ccccc1F)=C\c1ccccc1	-1.4	-2.5	-35.2*	-1.1%	-12.0	-0.9
CC1CCc2c(sc(NC(=O)CSc3ncnc4c3cnn4-c3ccccc3Cl)c2C#N)C1 (configuration not stated)	1.1	11.9	-38.8*	-3.4%	-1.4	0.6
COc1ccc(NC(=O)CCS(=O)(=O)c2cccc3nonc23)c(OC)c1	0.1	-3.6	-45.3*	-4.2%	1.2	-0.4
CC(NCCC(c1ccccc1)c1ccccc1)c1ccccc1 (configuration not stated)	60.1*	-1.7	16.8	2.1%	6.8	3.7
SMILES	D1 ag	TRHR PAM	D1 antag	Glioma ERSR ind	D1 PAM	TRHR agonist
C=CCc1cccc2cc(C(=O)Nc3cccc(Cl)c3)c(=O)oc12	-0.6	4.7	9.2	0.9%	-2.0	0.0
COCn1c2ccccc2c2nnc(C(C)=O)nc21	/	/	/	-4.9%	/	/
Clc1ccccc1-c1ccc2ncnc(NCc3cccs3)c2c1	15.3	-3.1	-41.8*	-5.1%	-9.2	1.8
CCn1c(C)nc2cc(C(=O)NNS(=O)(=O)c3ccc(C)c(C)c3)ccc21	-1.4	-3.0	/	-2.7%	-2.4	0.4
COc1ccccc1OCC(=O)Nc1sc2c(c1C(N)=O)CCC2	/	/	/	2.2%	/	/
O=C(O)/C=C/C(=O)NNC(=O)c1ccc(Br)cc1	-0.4	3.3	19.0	1.3%	-6.1	0.2
CCCOC(=O)CSc1nc(N)c(C#N)c(CC)c1C#N	3.7	-11.4	-40.3*	-2.8%	-5.4	0.1
COc1ccc(C(=O)C2CCCN(Cc3ccc(NC(C)=O)cc3)C2)cc1OC (configuration not stated)	-2.0	-2.6	-33.0*	-0.2%	-5.9	-0.4
C=CCNCCOc1ccccc1-c1ccccc1	19.7	-5.4	-17.6	-4.7%	-9.0	-0.6
COc1ccc(NC(=O)Nc2ccccc2SC)cc1OC	1.4	-7.2	-7.5	-2.1%	-5.3	-0.6
O=C(CSc1cn(CC(=O)N2CCOCC2)c2ccccc12)Nc1ccccc1C(F)(F)F	2.4	5.3	-2.0	-2.7%	-2.9	0.0
CCN(c1ccc(OC)cc1)S(=O)(=O)c1nnc(NC(=O)c2ccccc2Cl)s1	1.9	4.4	-41.9*!	-2.9%	-6.6	0.1
Cc1cc(C)cc(-n2c(SCC(=O)NCc3ccc4c(c3)OCO4)nc3ccccc3c2=O)c1	4.1	-3.3	-36.5*	-4.8%	-12.6	-1.3
COc1ccccc1NC(=O)Cn1c(=O)n(Cc2ccccc2)c(=O)c2sc3ccccc3c21	-0.8	-1.8	-2.1	-2.3%	-0.1	-0.2
O=C(NCCCn1ccnc1)c1ccc(NS(=O)(=O)c2ccc(Cl)c(Cl)c2)cc1	34.2*	1.6	-0.1	4.0%	11.1	-0.7
COc1ccc(OC)c(Nc2c3ccccc3nc3ccccc23)c1	10.5	4.6	-54.2*	-11.4%	-13.3	-0.5
CN(C)CCNc1ncnc2c1cnn2-c1cccc(Cl)c1	37.4*	-2.5	-0.2	0.2%	-2.5	0.9
CCOC(=O)c1c(C)[nH]c(C(=O)COC(=O)c2cnccn2)c1C	7.0	0.4	-5.9	-2.7%	/	-0.1
Clc1ccc(-c2cnc3n2CCC3)cc1	-0.9	-4.2	-2.0	3.3%	-0.6	-0.2
Cc1ccc(-c2cc(C(=O)NCc3ccccc3)c3c(-c4ccc(C)cc4)[nH]nc3n2)cc1	9.4	-2.5	13.6	-1.8%	-1.8	0.5

Screens: PubChem, National Center for Advancing Translational Sciences (NCATS)
